In all, about 33,000 sequences were measured (“E-score (-0.5 to 0.5)”: median about -0.01, highest 2% from about 0.26 on). This is one part of a sample in which the highest values are shown more often than they occur.
These sequences were tested against Ste12 (UniProt P13574) (assay: PBM E-score (8-mer binding enrichment) (E-score (-0.5 to 0.5)); higher = stronger / more preferred TF binding). Conditions: protein concentration: 200 nM; construct: GST-DNA-binding domain.
Method in brief: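 Using PURExpress in vitro transcription/translation, GST-tagged yeast transcription factors were made in full-length or DNA-binding-domain form. These were applied at about 100-200 nM to double-stranded universal all-10-mer Agilent arrays, and bound protein was detected with fluorescent anti-GST. Scans were normalised with masliner before the Universal PBM Analysis Suite assigned E-scores to ungapped eight-base words pooled with their reverse complements.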

Chain of UniProt P13574 (P13574 whole entry, the tested form may be a part): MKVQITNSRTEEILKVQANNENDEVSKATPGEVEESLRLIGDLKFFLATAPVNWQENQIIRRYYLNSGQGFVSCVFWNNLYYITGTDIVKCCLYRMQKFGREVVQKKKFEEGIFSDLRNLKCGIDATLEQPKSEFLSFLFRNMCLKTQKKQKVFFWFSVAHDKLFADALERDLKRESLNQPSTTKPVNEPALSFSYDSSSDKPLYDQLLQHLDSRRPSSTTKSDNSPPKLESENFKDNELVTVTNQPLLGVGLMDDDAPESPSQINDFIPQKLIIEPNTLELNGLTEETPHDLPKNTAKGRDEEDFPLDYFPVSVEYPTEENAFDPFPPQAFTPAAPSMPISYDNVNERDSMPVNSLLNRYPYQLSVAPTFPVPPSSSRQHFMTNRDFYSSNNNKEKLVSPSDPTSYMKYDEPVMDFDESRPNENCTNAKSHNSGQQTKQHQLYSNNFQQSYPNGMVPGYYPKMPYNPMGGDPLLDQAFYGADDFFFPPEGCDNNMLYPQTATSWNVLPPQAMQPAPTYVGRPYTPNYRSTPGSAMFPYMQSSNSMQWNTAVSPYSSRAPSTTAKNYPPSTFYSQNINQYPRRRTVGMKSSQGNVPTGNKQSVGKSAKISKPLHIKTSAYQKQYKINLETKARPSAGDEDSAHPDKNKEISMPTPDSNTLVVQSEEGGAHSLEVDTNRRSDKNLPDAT

Sequence | PBM E-score
ATTTTACG | 0.243
AAGTAACT | 0.0625
ATCATAAG | 0.0492
TCAGGTCA | -0.015
AAAAAAGG | 0.244
ACCGTTAC | -0.0206
AGAGTTCA | -0.222
ATTTAAGG | 0.00576
CGCTCCTC | -0.106
ACTGTTTC | 0.289
ACGGTTTC | 0.2
ATGAAATC | 0.185
CTCCCATA | -0.0685
GCGACCTA | -0.062
TATTAAGA | 0.0777
ACTATAAC | -0.0368
CGGGACTA | -0.0932
CTTTGAAC | 0.0927
CCGAAAAC | 0.0124
GCCTGAAA | 0.273
AGTGATGC | -0.099
AATAAACA | 0.284
CAATATAG | 0.117
CAACTGAA | 0.201
TCTAACAA | 0.127

Sequence | PBM E-score
ATGATACG | 0.25
ACGGAGTG | -0.043
CCCCTCCA | 0.246
ACAACTCG | 0.0864
AGGGCGGA | -0.248
TAAACTAA | 0.148
ACATGAAA | 0.283
GAAATTAC | 0.176
CATATATG | 0.18
ACGTTTCT | 0.064
AACCGCCC | 0.00313
TAGTGATA | -0.126
ATAGTCAT | -0.141
GCTTGGGA | -0.164
ACCCTCCC | 0.378
GAGCGTGA | -0.0254
AAGACATG | -0.137
AAATTGTT | 0.186
GTTTTCAA | 0.32
ATGGGAAT | -0.202
CTCCCGTC | 0.0578
AGCCATGC | -0.0768
AACGAAAT | 0.169
GCGATTTA | 0.0399
CTTGCGAC | -0.128

Sequence | PBM E-score
GGCGGGAA | 0.00719
CGACCTGC | -0.0774
CTAACAAA | 0.0819
AGGATGAA | 0.128
TACCTACA | -0.0205
CGCTGGTA | -0.118
GCATCAGC | 0.034
CTCAAGCA | -0.0187
CAAACATG | 0.179
GCCTGAAC | -0.209
AAACAAAA | 0.225
CCTGAAAC | 0.487
ATTTGTTG | 0.181
ATTTCAAA | 0.272
ACGCTGTG | -0.038
ACTCTGAT | 0.146
AAAACTCG | 0.125
AATGTTAT | 0.265
GAACAACC | 0.00021
ACTGGTCC | -0.0777
GCTTCCAC | -0.11
CTTATGAA | 0.204
AGCTGAAG | -0.127
TATTAACA | 0.164
CACTATGG | -0.0915

Sequence | PBM E-score
TAAAATAA | 0.269
CGTAAAAA | 0.126
ATTTTTGC | 0.236
AAACAATT | 0.112
GATGAACA | 0.00898
GAATTCTC | 0.262
AGCCTCGC | -0.155
AGCGTTTC | 0.294
ACGAAACA | 0.327
AGGCGGGA | 0.0721
ATGGTAGC | -0.0629
GTCGAAAC | 0.128
GAAGGTTA | -0.115
AGGGCGGC | -0.0895
GCCGCCGC | -0.0603
AGAACAAA | 0.312
CAGGGCCC | -0.148
AGGAGGGG | 0.285
CGTTTCAC | 0.453
CTTAGGGA | -0.316
AACTATTC | 0.264
CCCAGACC | -0.0973
AAATAAAG | 0.172
AGAAACCA | 0.194
TAAAAGAA | 0.0708

Sequence | PBM E-score
AATTAATT | 0.254
TTCTCAAA | 0.291
CACAACTA | 0.153
CAGAAACA | 0.156
CTGTAGTA | 0.186
AAAATGCA | 0.00439
GCTGTGAA | -0.0834
GCTATGAC | 0.0507
CCAATCCC | 0.104
ATTGAAGA | 0.00866
TAAGTGCA | -0.104
ACAGAAGC | -0.0242
ATGTTTCA | 0.493
AGATGAAG | 0.102
ACAAAATC | 0.291
AAAGGGAT | 0.00067
AATAAATA | 0.21
CGGTTTGC | 0.0736
TTTAAAAA | 0.184
ATTAAAGC | 0.0638
CTTGCATA | -0.045
CGTTAGGA | 0.0933
CAGCGATC | -0.00075
AACCATCT | 0.0768
CGTTTCTC | 0.0338

Sequence | PBM E-score
CAATCCGG | 0.273
CAATTTAG | 0.118
CAAACCGA | 0.0295
GCGCACCC | -0.0102
TCATTACA | 0.18
CCAATCCG | 0.281
AGGCCTAG | -0.218
CTCTTTAC | 0.0191
CGTTTCGA | 0.195
ATTTTTAC | 0.207
ATAGCAGA | -0.0552
ACCCGCCC | 0.361
CAGGTTTC | 0.361
TCGAAAAA | 0.238
CGGTCGAA | 0.00203
ACCCTCCA | -0.0426
GCAGGTAA | 0.0649
CGTTACAA | 0.314
GCGGGGAA | 0.261
ATGCCGTA | -0.0947
GAAACCAA | 0.355
ATGAAACA | 0.495
AAATAGAC | -0.0352
AACACGAC | -0.104
CATTTTAC | 0.254

Sequence | PBM E-score
AAAAATTC | 0.224
CAATCCGC | 0.0698
GTGTGTCA | 0.321
ATTAAATG | 0.19
AGGTTTTG | 0.0633
AATGCGGT | -0.0129
AGCTGAAC | -0.288
ACATCTTA | -0.0589
CAAACGAC | 0.128
AAGTGAAA | 0.291
CGTAGCAA | 0.00941
CGCGGGGA | 0.333
CGCTAGTC | -0.27
GCGTAGCA | 0.0572
CTCTGAAA | 0.294
ATAGTTTA | 0.0232
AACGCTAA | -0.0143
CACTGCAC | -0.14
CGTTCGCA | -0.119
CGGAAAAC | 0.0342
CGAAGCCC | -0.192
CCTCTTTC | -0.0876
GCCACGAC | 0.0374
AGACCACG | -0.255
GTCTGAAA | 0.314

Sequence | PBM E-score
GCAATAAC | 0.0195
TAGTAAAA | 0.211
AAAAAGAA | 0.289
CCCGAGTC | 0.0359
CGTTAAAG | 0.0915
CCAATATA | -0.103
GGGATAAA | 0.271
GCCACCCC | -0.0121
GTTTTTGA | 0.236
ACCTCCCA | -0.187
AATGTCAT | 0.0301
CATATATA | 0.283
AACAAAAA | 0.332
CGTTTTCA | 0.132
CCACAAGG | -0.107
GGTATACA | -0.0232
ATTCGAAC | 0.105
TGATACAA | 0.339
AAAACGAA | 0.237
CAAATAAG | 0.0883
GGTAAACA | 0.28
GTCCGGGA | 0.0647
ATCTAAAT | 0.172
AAAATATT | 0.266
TAGTTTAA | 0.171

Sequence | PBM E-score
CAAACACG | 0.17
AATAAACG | 0.0508
CTCGCAGC | 0.0324
AGAGACAA | -0.154
CTGAAACA | 0.495
CAATATGA | 0.0995
AAAATTTG | 0.0212
AATATAAT | 0.138
TACCTGGA | -0.0387
CAGATCAA | 0.00349
ATATTAAC | 0.285
CTTGTTAC | 0.129
AAAATAAG | 0.183
ACCACCGG | -0.0277
ATTTCATA | 0.124
ATCAACTG | -0.112
CCCCGTAC | -0.0713
GCGTTACA | 0.139
CCCCACCA | 0.102
AATTTTTA | 0.283
AAGTACGT | -0.0519
TCGTCTCA | 0.134
AAGAAGAG | -0.00818
CTGTAATA | 0.119
TAAAAAGA | 0.248

Sequence | PBM E-score
ATACACAA | 0.283
AACATTAT | 0.125
CCTTTCAG | -0.115
TATAAAAA | 0.27
AAGTAAAG | -0.0589
ACCAACAT | 0.125
TACCTATA | 0.106
GTTTTCCA | 0.093
ACGTTCTC | 0.0364
AAACACCG | 0.318
CTGTACTC | -0.247
TATGATAA | 0.131
GTGCGCAC | 0.355
CCACTGGC | -0.0254
AATTGAAA | 0.412
ACGGGAGC | -0.111
CAGTTAAA | -0.00288
TAAACAAA | 0.244
ATGTATCA | 0.344
ACGACAGT | -0.147
ACTGTGGA | -0.123
AAAGTCCC | -0.0967
AGTAACAA | 0.0502
ACTTTTAC | 0.263
CTTGAGGA | -0.147

Sequence | PBM E-score
TACTGAAA | 0.358
ACTGGTCT | -0.117
ATTTTCAA | 0.193
CTATTTAA | 0.194
TAAATGAA | 0.185
AAAACCTA | 0.283
AACCCAGA | -0.108
GGGGTTCA | -0.0134
CGCCGGCC | -0.00587
TGGAAAAA | 0.302
ACCAGTAC | -0.11
GATTTTAA | 0.201
ATTTTCCG | 0.318
TTGTGAAA | 0.342
GCAAAGCA | -0.148
ATTAAAAA | 0.295
ATTTTTGA | 0.298
AGTTATAA | 0.133
CAGAATAC | 0.0945
ACAGTGCA | -0.00511
ATTCGACG | 0.087
GTATGAAA | 0.338
CAAAAGCG | 0.14
CAGCTCCC | -0.254
CCATCAAC | -0.144

Sequence | PBM E-score
ATGTTTCC | 0.178
GAAACCGA | 0.267
AGCTGGGG | -0.136
AAAGAATC | 0.136
CGAGCGCA | 0.0982
TACAGACA | 0.0984
CCTCAAAA | 0.198
ATAAAAGC | -0.00425
TCCCGCAA | 0.18
AGATTATC | -0.0475
AAGTCGGC | -0.16
GTTCAGTA | -0.0836
CGTGGGGA | 0.0623
AATACAAG | 0.302
CACCATAA | 0.136
ATGTGTCA | 0.119
ATGTCTGG | 0.0356
ATGGACCG | -0.00313
CTCGTTTA | 0.0722
CTCTCAAA | 0.0271
ATAATTAA | 0.276
CTCCCCGA | 0.0416
CGGCCCCG | 0.0097
CAACGAAA | 0.13
AAACAACG | 0.0956

Sequence | PBM E-score
ACCCAGGT | -0.218
AATGGGGG | -0.187
GGAAACAA | 0.13
CATTAAAA | 0.27
GTTACAAC | 0.289
TGATTACA | -0.00637
GAATCTGA | -0.0846
ATCCCCTA | -0.0687
AGACTGCT | 0.0365
AGCTGCGC | -0.177
AGGGAGGA | -0.192
GGAGGACA | -0.106
CGGGGGAA | 0.0885
CCCAGGGC | -0.256
ACCCTCAC | -0.029
CTCGTGAC | 0.0961
CCGCCTTA | 0.0555
ACTTGAGA | 0.142
ACCTACCT | 0.0101
TTTTAAAA | 0.329
CAACCTGC | 0.0657
ACATTAAA | 0.196
ACAAGCAA | -0.00365
GTTGGTCA | 0.121
CAAACTTC | 0.124

Sequence | PBM E-score
GGCTTTAA | 0.0191
ATGAATGA | 0.192
AGGCGGGC | 0.0738
AATTTCAT | 0.0623
AAACGTTG | 0.111
CCCCCGCC | -0.0801
GCGGGGGA | -0.143
AAACGTGT | 0.123
ACTATGCG | 0.0582
ATTTTATA | 0.199
CTAGTACA | 0.0611
CAATACCC | -0.00702
CCCGCCGA | -0.0475
ACCGCGCT | -0.16
AACCCTGA | 0.305
CCCCAAGC | 0.176
AAGAAAAC | 0.275
AGGTGGGA | -0.049
GACTCACA | -0.201
CTGTTTCC | 0.0865
ATGAGGTC | 0.0263
AAGTTTCC | 0.11
GTGTTTTA | 0.405
ACTGTGAA | 0.27
CAATATAC | 0.116
